PolyA inhibitor: polyadenylation inhibitors in yeast reporter cells, primary screen, luminescence, S. cerevisiae; S. cerevisiae SKY197-pL101 polyadenylation reporter, beta-gal luminescence; efflux-impaired pdr1/pdr3 knockout yeast; score 100 = 6 SD above DMSO; AID 1875, 2009; activity score, % at 12 µM; 0.02% of 300,000 active;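 active means lowest replicate activity score at least 50, where 100 means six control SD above control mean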;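 further: yeast exposed to compound for 9 h at 30 °C; higher score means more reporter readthrough which indicates perturbed polyadenylation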
JMJD2C inh: inhibitors of GASC-1 histone demethylase, primary screen, biochemical, fluorescence, DELFIA europium. Lysine-specific demethylase 4C (Homo sapiens), Q9H3R0. inhibition, % at 2.35 µM. GST-JMJD2C(1-420) H3K9me3 demethylation. 0.069% of 330,000 active;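 active means more than half of a compound's replicate wells show inhibition beyond 50%, single wells judged on their own value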;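 further: signal counts dimethyl H3K9 product captured on neutravidin plate; 0% = median of DMSO wells and 100% = 0.3 times that DMSO median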
Target sequence (Q9H3R0 1-420 limits assumed): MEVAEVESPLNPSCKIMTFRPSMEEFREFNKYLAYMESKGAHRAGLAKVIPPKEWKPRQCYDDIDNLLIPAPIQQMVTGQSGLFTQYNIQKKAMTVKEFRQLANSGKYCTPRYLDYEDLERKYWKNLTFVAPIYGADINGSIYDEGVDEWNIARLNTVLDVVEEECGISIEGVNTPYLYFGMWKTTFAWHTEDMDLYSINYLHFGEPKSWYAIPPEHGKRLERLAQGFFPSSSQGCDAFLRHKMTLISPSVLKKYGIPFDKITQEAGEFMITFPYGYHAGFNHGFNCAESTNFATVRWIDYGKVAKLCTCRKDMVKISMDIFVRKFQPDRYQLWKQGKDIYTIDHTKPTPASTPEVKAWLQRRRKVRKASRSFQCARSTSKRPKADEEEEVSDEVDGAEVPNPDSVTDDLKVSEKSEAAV
HDAC3 inhib: HDAC3 deacetylase inhibitors, primary screen, biochemical, fluorescence, cell-free homogeneous; Histone deacetylase 3 (Homo sapiens), O15379; recombinant HDAC3, fluorogenic peptide/trypsin coupled; inhibition, % at 8.3 µM; 0.15% of 320,000 active; AID 2718, 2010; in the data active means inhibition above about 26%, passing the limit was not always enough
NALP3 yeast inh: NALP3 inflammasome inhibitors in reconstituted yeast, primary screen, luminescence, uHTS; 0.39% of 330,000 active; inhibition, % at 10 µM; Yeast reconstituted NLRP3/ASC/caspase-1, beta-gal luminescence, 24 h;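 active means inhibition of 50% or more; inactive means inhibition below 50%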;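 further: plate controls were induced DMSO wells for no effect and uninduced yeast grown without galactose for full effect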
Efflux pump inh: inhibitors of Candida efflux pumps in yeast, primary screen, S. cerevisiae, Nile Red, multiplex; inhibition, % at 10 µM; S. cerevisiae Candida pump triplex; 0.44% of 330,000 active;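 active means plate passing quality check with inhibition over a set limit, or well fluorescence over plate mean plus 4 SD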;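 further: Nile Red retained in pooled yeast measured as flow cytometry median fluorescence; 0% = buffer negative control and 100% = Enniatin B positive control; higher means more Nile Red kept so more efflux inhibition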
NALP1 yeast inh: NALP1 inflammasome inhibitors in reconstituted yeast, colorimetric, S. cerevisiae, triplicate retest; S. cerevisiae NALP1/ASC/caspase-1 growth, X-gal OD620, 72 h; 0.61% of 280,000 active; inhibition, % at 10 µM; in the data active means inhibition mostly above about 24%, no sharp cut-off; inactive means mostly below about 32%
Active calls of the source: *; ? = inconclusive; · = no result shown. Only some compounds are listed: those with a hit (about 1.5% of all), similar ones and a draw of the others.

SMILES	PolyA inhibitor	JMJD2C inh	HDAC3 inhib	NALP3 yeast inh	Efflux pump inh	NALP1 yeast inh
O=C(N/N=C/c1sc(N2CCCCC2)nc1-c1cccs1)C1CC1	11.5	9.2	-0.5	11.9	-0.1	31.2*
O=C(Nc1ccc(OC(F)(F)F)cc1)Nc1cccc([N+](=O)[O-])c1	-15.9	-3.4	-3.7	43.2	-0.1	59.4*
Cc1nc2c(Br)c3nc(C(F)(F)F)[nH]c3c(Br)c2[nH]1	11.6	7.4	4.0	7.1	0.1	48.1*
Cc1c(/C=N\NC(=O)C2COc3ccc(C(C)(C)C)cc3O2)c2ccccc2n1C (centres undefined)	-5.0	-4.9	-13.2	4.5	0.0	9.1
COc1cc(-c2nc(S(=O)(=O)c3ccc(C)cc3)c(N(C)C)o2)cc(OC)c1OC	7.0	-10.7	5.3	-13.9	-0.1	8.7
CCCCCCNC(=O)c1c(O)c2cccc3c2n(c1=O)CCC3	5.3	7.6	6.3	17.1	0.0	-2.7
Cc1ccc(S(=O)(=O)Nc2ccc(NC(=O)Nc3cccc(C(F)(F)F)c3)cc2)cc1	26.6	1.8	31.0*	4.0	-0.1	26.7
CC(=O)c1c(C)[nH]c2ccccc2c1=O	14.0	5.3	1.7	10.6	0.0	3.3
CCOc1cc(OCC)cc(C(=O)NCc2ccco2)c1	-5.6	13.0	5.3	13.4	0.0	13.2
O=C(Nc1ccccc1)C1=C[C@@H](c2ccccc2)C[C@@H](OCc2ccc(CO)cc2)O1	24.8	-3.1	-3.8	35.9	-0.1	-2.6
CC1CCN(C(=O)CSc2nc(C(C)C)nc3c2c(=O)n(C)c(=O)n3C)CC1	5.1	-22.0	1.2	19.2	0.1	11.4
Cc1ccc(-c2csc3nc4ccc(C(=O)NCCO)cc4c(=O)n23)cc1	7.6	-5.8	-23.0	22.0	-0.1	·
CN(C(=O)CSc1nnc(-c2ccncc2)n1Cc1ccccc1)C1CCS(=O)(=O)C1 (centres undefined)	-4.6	-5.4	0.7	-5.4	0.0	10.6
CCOC(=O)c1sc(NC(=O)c2ccccc2)cc1C	7.0	-2.3	4.4	32.6	-0.1	6.9
CCOc1ccc(N2C(=O)CC(Cc3cc(C)cc(C)c3)C2=O)cc1 (centres undefined)	-11.8	3.3	-2.7	16.0	0.5	20.8
CCc1ccc(C(=O)NNc2ccccc2F)cc1	-3.9	8.8	-4.8	34.7	0.0	15.3
COc1ccc(-[n+]2c(C)cc(/C=C3\Sc4ccccc4N3C)cc2C)cc1	-15.5	-8.6	19.0	12.4	0.1	28.4*
Cc1ccccc1NS(=O)(=O)c1ccc(C(=O)NCCCN2CCCC2=O)cc1	-0.5	69.4	7.4	18.7	0.1	·
NC(=O)C1=C[C@H](c2ccccc2)C[C@H](OCc2ccc(CO)cc2)O1	2.2	-0.1	28.1*	6.5	0.1	8.9
CCC(=O)Nc1nnc(CCc2ccccc2)s1	6.0	17.5	-1.8	23.3	0.2	26.1
Cc1ccc(NC(=O)CN(C)C(=O)COc2cccc3cccnc23)cc1	15.2	7.2	0.0	5.2	0.1	63.8*
Cc1onc(-c2c(Cl)cccc2Cl)c1C(=O)Nc1nc(C(C)(C)C)cs1	-23.4	2.9	10.2	9.4	0.1	36.0*
Nc1c(-c2ccccc2)nc(Cl)nc1-c1ccccc1	-13.5	52.1	2.4	9.9	0.4	33.8*
O=c1c2cc(N3CCOCC3)ccc2[nH]c(=S)n1CCCN1CCCC1	4.9	-13.1	4.2	13.1	0.1	·
COc1ccc(C(=O)NCCc2nnc3ccc(SCC(=O)N4CCCC4)nn23)cc1	7.6	0.1	-8.4	14.2	-0.1	4.2
SMILES	PolyA inhibitor	JMJD2C inh	HDAC3 inhib	NALP3 yeast inh	Efflux pump inh	NALP1 yeast inh
O=C(NNC(=O)c1ccc(S(=O)(=O)N2CCCCC2)cc1)c1ccccc1	-6.5	-0.1	4.7	23.4	0.0	7.8
Cc1cccc(C(=O)NNC(=O)C2CC2)c1	-4.2	22.4	-8.7	11.0	0.1	31.4*
O=C(Cn1cc(C(F)(F)F)cc(Cl)c1=O)NC1CCS(=O)(=O)C1 (centres undefined)	·	13.3	3.9	3.6	-0.3	·
COc1ccc(N2C(=O)CC(N(C)CCc3ccc(OC)c(OC)c3)C2=O)cc1 (centres undefined)	-8.5	-6.8	?	20.2	-0.1	40.6*
CC(=O)c1ccc(-c2ccc(-c3cc(=O)oc4c(C(C)C)ccc(C)c34)cc2)cc1	·	·	·	·	0.1	·
CCCCN1C(=O)C(=O)N(CC(=O)N2CCN(c3ccccc3)CC2)C1=O	7.3	-7.2	0.5	17.4	0.0	·
CN(c1ccccc1)S(=O)(=O)c1ccc(C(=O)Nc2ncccc2O)cc1	0.6	34.0	?	7.5	-0.1	·
CN(C)CC/C=C1\c2ccccc2Sc2ccc(Cl)cc21	12.4	-25.4	-1.9	28.7	-0.1	31.5
Cc1cccc(C(=O)Nc2nnc(S(=O)(=O)N3CCC(C)CC3)s2)c1	-3.8	1.4	-1.5	4.1	0.0	39.8*
CC1CCCCC1NC(=O)COC(=O)c1ccc2ncsc2c1 (centres undefined)	·	·	-3.0	6.5	-0.4	·
CC(C)CC(Nc1ncnc2scc(-c3ccccc3)c12)C(=O)O (centres undefined)	60.4*	-11.4	-0.5	5.6	0.7	4.0
CC1CC(C)CN(C(=O)CSc2nnc(-c3ccc(Cl)cc3)o2)C1 (centres undefined)	25.6	-4.5	-1.4	24.5	0.0	34.8*
O=C(COc1ccc(F)cc1)Nc1nnc(C2CCCCC2)s1	-8.2	5.1	-3.5	9.2	0.1	0.5
O=C(CSc1ncnc2scc(-c3ccc(F)cc3)c12)c1ccc2c(c1)OCCO2	-11.5	15.9	81.2*	8.3	0.1	41.7
NC(=O)C(=O)NCCCN1CCOCC1	3.9	2.9	-2.7	-6.8	0.0	2.3
CCOC(=O)C(=CNNc1c(C)csc1C(=O)OC)C(=O)OCC	0.0	-14.8	1.3	9.0	0.3	31.6
Cc1ccc2c(c1)c1c3n2CCCNC3CCC1 (centres undefined)	16.9	86.3*	4.6	3.6	-0.1	65.5
CC(=O)c1c(C)nc2ccccc2c1N	9.7	8.4	0.9	11.7	0.0	2.6
CC(=O)C(Sc1nc(N2CCOCC2)nc(N2CCOCC2)n1)C(=O)Nc1ccccc1 (centres undefined)	16.9	69.8*	?	2.6	0.0	5.6
Cc1ccc(C)n1-c1sc2c(c1C#N)CCC(C)C2 (centres undefined)	-21.0	-3.5	10.9	-13.8	0.1	34.6*
CCOc1ccc(NC(=O)C2CCN(S(=O)(=O)c3cccs3)CC2)cc1	-14.6	-6.7	1.0	6.1	0.0	38.9*
CCCCNC(=O)Nc1ncn[nH]1	22.8	8.8	2.6	13.9	-0.1	39.6*
COc1ccc(Cc2nnc(SC(C)C(=O)Nc3ccc(F)cc3Cl)o2)cc1 (centres undefined)	5.7	-0.1	-10.1	-1.0	-0.1	·

Bioassay records deposited in PubChem by several laboratories.
